Shown are actives, neighbours in structure and some others; about 1.2% of the full set was active somewhere.
IDH1 R132H inh: inhibitors of human mutant IDH1 R132H; Potency, µM (titrated, usually from 76.6 µM), for inactives: at the highest dose activity change, negative = inhibition, hits mostly inhibitors; 390,000 compounds, 0.093% hits; O75874; IDH1-R132H enzyme, NADPH consumption, diaphorase/resazurin fluorescence; also: nearly all actives have a fitted effect of over 65% in size
Target sequence (O75874 whole entry R132H, stated change not applied): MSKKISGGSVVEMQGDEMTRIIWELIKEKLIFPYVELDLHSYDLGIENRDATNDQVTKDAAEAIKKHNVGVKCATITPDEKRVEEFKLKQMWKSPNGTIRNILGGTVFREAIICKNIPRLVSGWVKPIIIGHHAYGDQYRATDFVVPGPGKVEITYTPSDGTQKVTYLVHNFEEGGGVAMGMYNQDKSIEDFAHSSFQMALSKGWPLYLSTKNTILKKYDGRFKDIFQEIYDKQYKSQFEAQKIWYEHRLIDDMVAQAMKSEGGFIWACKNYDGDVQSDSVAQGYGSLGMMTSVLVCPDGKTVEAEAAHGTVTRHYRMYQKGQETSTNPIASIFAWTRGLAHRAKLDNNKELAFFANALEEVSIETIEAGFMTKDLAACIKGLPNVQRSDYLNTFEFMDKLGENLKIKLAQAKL
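IDH1-R132H (0.5 ug/mL) preincubated 30 min with compound, then NADPH (0.016 mM) and alpha-KG (2 mM) added; 80 min at RT, pH 7.5. Remaining NADPH coupled via diaphorase/resazurin to fluorescence (540/590 nm); concentration-response curves normalized to no-enzyme control.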
rTrxR1 inhibitor: rat TrxR1 inhibition | O89049 | recombinant rTrxR1, NADPH fluorescence consumption, selenite substrate | Potency, µM (titrated, usually from 114 µM), for the others: at the highest dose activity change, negative = inhibition, usual class: inhibitors | 390,000 compounds, 1% hits; also: nearly all actives have a fitted effect of over 65% in size
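Rat TrxR1 (90 nM in the dispensed reagent) was pre-reduced with 400 uM NADPH for 5 min at room temperature, then incubated with compound for 15 min. After 400 uM selenite was added, NADPH fluorescence (Ex 340/Em 450 nm) was followed for 8 min.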
TrxR1 substrate: substrates of rat thioredoxin reductase 1 | O89049 | purified TrxR1 substrate turnover, NADPH consumption readout | Potency, µM (series often up to 114 µM), for inactives: top-dose activity change, negative = substrate turnover | 390,000 compounds, 0.01% hits | AID 588456; also: nearly all actives have a fitted effect of over 50% in size
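Rat TrxR1, dispensed at 90 nM, was prereduced with 400 uM NADPH (final) for 5 min at ~22 deg C, then incubated with compound 15 min before 400 uM selenite. A first-read NADPH fluorescence drop versus no-compound background flagged substrates.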
GLS inhibitor: blocks human kidney-isoform glutaminase activity | AID 624170 | GLS enzymatic activity, qHTS titration | 410,000 compounds, 0.21% hits | Potency, µM (doses to about 45.5 µM), without a hit: at the top dose activity change, negative = inhibition, hits mostly inhibitors
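Assay buffer: 45 mM KH2PO4 pH 8.2, 0.02% Tween-20. hKGA acts on L-glutamine (1 mM solution added); product glutamate is reported by an oxidase/peroxidase Amplex Red coupling, with fluorescence taken at baseline and 30 min.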
The depositor's hits bear a star; i = inactive; ? = inconclusive; . = no result shown; [ ] = remark or other dose. Calls follow the shape of the dose curve; as a rule, active = well fitted curve in the direction sought with a large enough effect; inconclusive = small, poorly fitted or top-dose-only effect, or another doubt; inactive = no such curve, though single readings can be large; an effect the other way counts as inactive or inconclusive. % is scaled to controls: 0 for no effect and ±100 for the full control effect; potency is read from the fitted curve at half-maximal effect.

SMILES	IDH1 R132H inh	rTrxR1 inhibitor	TrxR1 substrate	GLS inhibitor
CCOC(=O)c1ccc(N=Cc2nc(-c3ccccc3)oc2OC(C)=O)cc1	1%	2µM*	-2%	71%
CCc1nc2ccc(C(=O)N3CCCC(C(N)=O)C3)cn2c1N(C=O)CC (stereo not drawn)	.	.	.	5%
O=C(COc1ccccc1)Nc1nnc(SCc2cc(=O)n3cc(Cl)ccc3n2)s1	-9%	28%[57.1 µM]	8%[57.1 µM]	2%
COc1ccc2ncc3c(-c4ccccc4)nn(-c4ccc(C)c(C)c4)c3c2c1	5%	-24%	26%	1%
CC(NC(=O)CCl)c1ccc(Cl)c(Cl)c1 (stereo not drawn)	11%	40µM*	-3%	13%
O=C1CC(C(=O)N2CCN(c3ccccc3)CC2)CN1Cc1ccccc1 (stereo not drawn)	7%	-19%	-8%	8%
CC(=O)N1CCC2(CC1)OC(=O)C(C)=C2C(=O)NCc1cccc(Cl)c1	21%	34%[57.1 µM]	3%[57.1 µM]	-15%
O=C(NCN1CCc2ccccc2C1)c1cnccn1	-8%	20µM*	-4%	1%
Cc1c(NC2=C(Cl)C(=O)N(c3ccccc3Cl)C2=O)c(=O)n(-c2ccccc2)n1C	-1%	20µM*	9%	-6%
CC1=CC(=NOC(=O)c2cccc([N+](=O)[O-])c2)C=C(C)C1=O	1%	10µM*	-1%	26%
Cc1ccccc1NC(=S)NC(=O)c1cncc(Br)c1	4%	13µM*	-11%	14%
CCCSCCCNC(=O)C1CCN(c2nn3cc(-c4ccc(F)cc4)nc3s2)CC1	21%	9%	-5%	4%
CCCCc1ccc(NC(=O)COC(=O)c2ccccc2OCC(=O)Nc2ccc(Br)cc2)cc1	.	23%	-1%	.
O=S(=O)(c1ccc(Cl)cc1)c1ccccn1	-4%	26%	11%	6%
O=c1c2cc(N3CCOCC3)ccc2[nH]c(=S)n1Cc1ccc(Cl)cc1	-2%	8%	9%	-13%
C=C1C=C(C(F)F)n2ncc(C(=O)N3CCN(c4ccccc4)CC3)c2N1	.	-2%	0%	.
O=C(/C=C/c1ccco1)Nc1cccnc1Cl	-8%	16µM*	1%	-21%
CC(=O)Nc1nonc1-c1nnc(SCC(=O)Nc2ccccc2Cl)n1C	-4%	16%	12%	4%
COC(=O)c1ccc(N2C(=O)CC(Sc3n[nH]c(C)n3)C2=O)cc1 (stereo not drawn)	-4%	13µM*	-1%	-20%
CCOC(=O)c1ccc(-n2c(CN3CCC(C(N)=O)CC3)nc3ccc([N+](=O)[O-])cc3c2=O)cc1	0%	?	-2%	3%
O=C(O)c1ccc(COc2ccc3c4c(c(=O)oc3c2)CCC4)o1	-10%	-10%[57.1 µM]	52%[57.1 µM]	13µM*
Cc1ccc(S(=O)(=O)N/N=C/c2ccccc2O)cc1[N+](=O)[O-]	-1%	10%[57.1 µM]	6%[57.1 µM]	5%
CC(=O)[O][Al][O]C(C)=O	.	.	.	-10%
COc1cccc(N2CCN(C(=O)Cn3cnc4onc(-c5ccc(F)cc5)c4c3=O)CC2)c1	12%	37%	-3%	2%
CCOC(=O)C1Nc2ccc(Br)cc2C2C=CCC12 (stereo not drawn)	3%	32µM*	-2%	1%
SMILES	IDH1 R132H inh	rTrxR1 inhibitor	TrxR1 substrate	GLS inhibitor
COCCn1c(SCC(=O)Nc2ccc(C(F)(F)F)cc2)nc2c([nH]c3ccccc32)c1=O	-5%	31%[57.1 µM]	3%[57.1 µM]	-6%
Cc1cc(C)c(S(=O)(=O)/N=C2\C=C(NS(=O)(=O)c3ccccc3)C(=O)c3ccccc32)c(C)c1	8%	-15%	-4%	-8%
C=CCOc1ccc(/C(O)=C2/C(=O)C(=O)N(CCCN3CCOCC3)C2c2ccccc2)cc1 (stereo not drawn)	0%	25µM*	-7%	?
CC1=CC(=O)C(C(C)C)=C/C1=N/OC(=O)c1cccc([N+](=O)[O-])c1	0%	13µM*	7%	63%
O=c1[nH]c2cc3c(cc2cc1C(c1nnnn1CC1CCCO1)N1CCCCCC1)OCCO3 (stereo not drawn)	-3%	22µM*	14%	0%
COc1cc2nc(NCCc3ccccc3)n3nc(-c4cccnc4)nc3c2cc1OC	0%	9%	0%	-10%
Cc1[nH]n(-c2ncc(-c3ccccc3)s2)c(=O)c1C(c1ccc(Br)cc1)C(C#N)C#N (stereo not drawn)	?	32µM*	-6%	?
O=C(/C=C/c1cccs1)Nc1nc(-c2ccccc2)cs1	-2%	-16%	6%	-18%
COc1ccccc1CNC(=O)Cn1cc2c(n1)-c1c(oc(C(=O)N3CCOCC3)c1C)CC2	5%	6%	5%	6%
CC(CC(=O)Nc1ccc(F)cc1)S(=O)(=O)c1cc2c3c(c1)CCN3C(=O)CC2 (stereo not drawn)	0%	18%[57.1 µM]	3%[57.1 µM]	-7%
CCCC/C=C1/CCC(CN(C)C)C1=O (stereo not drawn)	1%	0.63µM*	4%[11.4 µM]	15%
CCS(=O)(=O)c1ncc(Cl)c(C(=O)N(Cc2ccccc2)c2ccc(OC)cc2)n1	-7%	3.5µM*	4%	-8%
Cc1cc(C)c(OCC(=O)OCCNC(=O)c2cccnc2)c(C)c1	0%	50µM*	-3%	4%
O=C1C=CC(=O)N1c1ccc(OC(F)F)cc1	7%	1.1µM*	8%	-16%
COc1cccc(NC(=O)CCc2c(C)nc3c4cccnc4nn3c2C)c1	20%	38%	114%	-9%
Cc1ccc(/C=C/C(=O)Nc2cccc3cccnc23)o1	5%	50µM*	-7%	-2%
CCN1CCOC(=O)C1CC(=O)Nc1cc(C)ccc1OC (stereo not drawn)	-7%	11µM*	5%[11.4 µM]	-1%
CC(C)CNC(=O)COC(=O)c1c2c(nc3ccccc13)/C(=C\c1cccs1)CC2	2%	-42%	-10%	4%
COc1ccc(C(=O)CCN2CCN(c3ccccc3OC)CC2)cc1	4%	14µM*	0%	-22%
CN1C(=O)/C(=C2\SC(=S)N(CCCCCC(=O)O)C2=O)c2ccccc21	4%	-10%	1%	-2%
COc1ccc(NC(=O)CSc2ccc(-c3ccco3)nn2)cc1	0%	50µM*	-9%	2%
CC(C)CNC(=O)C1Nc2ccc(OC(F)(F)F)cc2C2C=CCC12 (stereo not drawn)	-27%	?	-6%	-5%
O=C(COc1ccc2oc3c(c2c1)CCCC3)Nc1ccc(Cl)cc1	0%	19%	1%	-11%
CCn1c(SCC(=O)NCc2ccco2)nnc1-c1cccs1	7%	14µM*	3%	3%
O=C(Nc1nc(=S)ss1)c1ccc(Cl)cc1Cl	8%	20%[57.1 µM]	15%[57.1 µM]	-1%
CCC(C)NC(=O)c1ccc2c(c1)nc1n2CCCCC1 (stereo not drawn)	0%	20%[57.1 µM]	-2%[57.1 µM]	-13%

Screening data from PubChem BioAssay.
